High-throughput results: PubChem BioAssay, National Center for Advancing Translational Sciences (NCATS)
Shown are actives, neighbours in structure and some others; about 17% of the full set was active somewhere.
TDP1 block: blocks human tyrosyl-DNA phosphodiesterase 1. Q9NUW8. recombinant TDP1, AlphaScreen DNA substrate cleavage. Potency, µM (titrated, usually from 130 µM), without a hit: at the top dose activity change, negative = inhibition, hits mostly inhibitors. 0.28% of 350,000 active; note: % is set by controls: 0 for no effect and ±100 for the full control effect; nearly all actives have a fitted effect of over 40% in size
Target sequence (Q9NUW8 whole entry, looked up): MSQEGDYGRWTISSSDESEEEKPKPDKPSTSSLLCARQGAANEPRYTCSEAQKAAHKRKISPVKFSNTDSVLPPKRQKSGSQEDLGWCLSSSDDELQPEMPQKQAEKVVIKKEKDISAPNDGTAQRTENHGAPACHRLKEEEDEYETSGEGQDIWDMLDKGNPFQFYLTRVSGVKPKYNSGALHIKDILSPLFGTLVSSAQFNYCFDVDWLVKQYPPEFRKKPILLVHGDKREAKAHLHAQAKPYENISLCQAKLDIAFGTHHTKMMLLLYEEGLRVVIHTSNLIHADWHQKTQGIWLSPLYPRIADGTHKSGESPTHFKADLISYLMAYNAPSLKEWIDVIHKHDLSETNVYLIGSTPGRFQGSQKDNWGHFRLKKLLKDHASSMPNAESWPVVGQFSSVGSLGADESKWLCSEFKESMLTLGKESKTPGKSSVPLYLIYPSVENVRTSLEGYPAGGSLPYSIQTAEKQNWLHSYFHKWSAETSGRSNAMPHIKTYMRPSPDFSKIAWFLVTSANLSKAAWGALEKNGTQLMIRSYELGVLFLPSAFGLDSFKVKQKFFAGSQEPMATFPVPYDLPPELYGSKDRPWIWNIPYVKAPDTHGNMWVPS
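Tdp1 1 nM final; 15 min RT w/ cpd; substrate 15 nM, 5 min; beads 10 ug/ml, 10 min; AlphaScreen read. Neg ctrl: no enzyme.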
TDP1 cell CPT: growth inhibition of DT40 Tdp1-/-;hTDP1 cells with camptothecin (screen for TDP1 inhibitors) | AID 686979 | 12% of 420,000 active | Potency, µM (doses to about 46.2 µM), for inactives: at the highest dose activity change, negative = growth inhibition, most hits filed as inhibitors | chicken DT40 Tdp1-/-;hTDP1 cells + 20 nM CPT, ATP luminescence, 48 h; note: % is set by controls: 0 for no effect and ±100 for the full control effect; nearly all actives have a fitted effect of over 55% in size
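Chicken DT40 Tdp1-/- cells complemented with human TDP1, 400 cells/well, exposed to compounds plus 20 nM camptothecin for at least 48 h at 37 C; viability read as ATP content by CellTiter-Glo luminescence.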
ClpP mod: qHTS Assay for Activators of ClpP | AID 651965, 2013 | 1.9% of 340,000 active | purified B. subtilis ClpP, FRET peptide cleavage, 20 min | ATP-dependent Clp protease proteolytic subunit (Bacillus subtilis (strain 168)), P80244 | Potency, µM (titrated, usually from 57.5 µM), without a hit: at the top dose activity change, negative = active; active = well fitted falling curve with a large enough effect; inconclusive = small, poorly fitted or top-dose-only effect; inactive = no such curve, though single readings can be large or run the other way; note: the source files actives as falling curves though it sought activators and does not explain the sign; nearly all actives have a fitted effect of over 65% in size
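Buffer: 100 mM Tris/HCl pH8, 100 mM KCl, 0.05% low protease BSA, 2.5% glycerol, 0.01% Tween-20. ClpP 10 microg/mL final; 20 min RT; delta FRET normalized to ADEP and DMSO controls.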
DT40 TDP1 no CPT: qHTS for Inhibitors of human tyrosyl-DNA phosphodiesterase 1 (TDP1): qHTS in cells in absence of CPT | 15% of 420,000 active | Potency, µM (highest dose often 46.2 µM), inactives show top-dose activity change, negative = growth inhibition, usual class: inhibitors | DT40 Tdp1-/- hTDP1 cells, no CPT, ATP luminescence, 48 h; note: % is set by controls: 0 for no effect and ±100 for the full control effect; nearly all actives have a fitted effect of over 55% in size
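Chicken DT40 Tdp1-/- cells stably complemented with human TDP1 were seeded at 400 cells/well with DMSO in place of 20 nM camptothecin. After compound pinning, cells grew at least 48 hr at 37 °C; viability read by CellTiter-Glo luminescence.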
Starred values were filed as active, the others as inactive; ? = inconclusive; . = no result given. Unless noted, calls come from the whole dose curve; as a rule, active = well fitted curve in the direction sought with a large enough effect; inconclusive = small, poorly fitted or top-dose-only effect, or another doubt; inactive = no such curve, though single readings can be large; an effect the other way counts as inactive or inconclusive. Potency is the fitted concentration of half-maximal effect.

SMILES | TDP1 block | TDP1 cell CPT | ClpP mod | DT40 TDP1 no CPT
O=C(C1CCCO1)N1CCN(C(=S)Nc2ccccc2C(F)(F)F)CC1 (stereo not given) | 0.6% | 17.0% | 1.6% | -0.3%
CC12CCC(=O)C=C1CCC1C3CC(O)C(O)(C(=O)CO)C3(C)CC(O)C12F (stereo not given) | . | 5.4% | . | 3.5%
CCOC(=O)[C@]12CCCC=C1N(Cc1ccccc1)C(=O)[C@H](CC(=O)NCCc1ccccc1OC)C2 | . | ? | 0.8% | 13µM*
O=C(CCn1ccc2cc(S(=O)(=O)N3CCCC3)ccc21)NCc1ccccc1 | -1.4% | -28.6% | -1.8% | -7.2%
CC1=NOC(=O)/C1=C\c1ccc(-c2ccccc2Br)o1 | -2.5% | 6.51µM* | 3.2% | 5.8µM*
CC(NC(=O)c1ccc2c(c1)OCO2)C(c1cccs1)N1CCOCC1 (stereo not given) | 4.2% | ? | -0.6% | -1.7%
COc1cc(/C=C\C(=O)NCc2ccc3c(c2)cc(C)n3C)cc(OC)c1OC | 2.7% | -19.8% | -6.4% | 25.9µM*
O=C1Nc2cc(C(=O)NCCCN3CCCC3)ccc2S/C1=C/c1ccccc1F | 7.5% | 18.4µM* | -0.5% | ?
O=C(NCc1ccccc1Cl)C1CCN(S(=O)(=O)Cc2ccccc2)CC1 | 14.3% | -21.2% | -2.1% | -21.6%
O=C(N/N=C/c1ccc(N2CCOCC2)cc1)c1ccccc1OCCOc1ccccc1 | 0.0% | 16.4µM* | . | ?
COc1cc(/C=c2\sc3n(c2=O)CCCN=3)ccc1O | 0.0% | -24.7% | 2.8% | -22.5%
CC(C)NC(=O)c1ccc(COc2cccc3ccccc23)o1 | . | ? | 0.0% | 18.4µM*
Cc1ccc2c(c1)N(Cc1ccc([N+](=O)[O-])cc1)C=NS2(=O)=O | . | -7.8% | . | -22.3%
CCC(C)(C)n1nnnc1C(c1cc2ccc(OC)cc2[nH]c1=O)N1CCc2ccccc2C1 (stereo not given) | 1.1% | ? | -24.3% | ?
O=C(Nc1c(C(=O)c2ccccc2)oc2ccccc12)c1cc(-c2ccccc2O)n[nH]1 | 1.2% | 20.6µM* | -3.7% | 18.4µM*
Cc1ccc(Cn2c(O)c(N=O)c3ccccc32)cc1 | 6.0% | 33.6% | . | -10.6%
CCC1CCCCN1C(=O)CSc1nnc(-c2ccc(Cl)cc2)o1 (stereo not given) | 0.0% | 20.6µM* | -2.1% | 16.4µM*
COC(=O)[C@@H]1C[C@H]1[C@@H](N)c1ccccc1 | 3.3% | . | . | .
Cc1ccc(-n2nc3c([n+]2[O-])CCc2c-3no[n+]2[O-])cc1 | 2.0% | ? | 0.8% | 16.4µM*
Cc1ccc(CNC(=O)NC23CC4CC(CC(C4)C2)C3)cc1 | -5.3% | 23.1µM* | -3.7% | ?
COc1ccccc1N(Cc1cc(=O)[nH]c2ccccc12)C(=O)c1ccc([N+](=O)[O-])cc1 | 10.1% | 20.6µM* | . | 11.6µM*
O=C(Nc1ccncc1)c1ccc2ccccc2c1 | 0.0% | ? | 22.4µM* | 13µM*
O=C(NCCC1=CCCCC1)c1coc(=O)c(Br)c1 | 4.9% | 0.116µM* | 3.8% | 0.366µM*
Cc1ccccc1CS(=O)(=O)c1cn(CC(=O)N2CCC(C)CC2)c2ccccc12 | 2.6% | -109.4% | 1.0% | 13µM*
O=C(Cn1ncc2c(=O)oc3ccccc3c21)Nc1cc(F)ccc1F | 1.3% | -0.1% | -2.9% | -15.4%
Cc1ccc(C)c(Oc2cc(NN3CCCCC3)c([N+](=O)[O-])cc2[N+](=O)[O-])c1 | . | ? | 0.6% | -21.8%
O=C(C[N+]1(CCO)CCOCC1)c1ccc(F)c2ccccc12 | . | -117.2% | 0.2% | ?
